{"source": "the supplement of paper PMC10338343", "note": "± gives the standard deviation.", "data": [{"tested_on": "EfPiwi piRISC loaded with L1MC piRNA (26 nt)", "experiment": "pre-steady-state target cleavage rate (min^-1); auxiliary factor: 500 nM Ephydatia muelleri Gtsf1; guide: L1MC piRNA 5'p-UAACUAAAUACUAUGCAAGCUGUAGG; MIWI and MILI are mouse PIWI proteins and EfPiwi is from a freshwater sponge; tags in brackets are library labels; higher = faster piRNA-guided slicing of the target", "method": "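Cleave-'n-Seq: a library of target RNAs (target site in constant flanks) at […] was incubated with 1 nM active freshwater sponge Ephydatia fluviatilis Piwi piRISC (synthetic 5'-monophosphorylated piRNA guide) with or without 500 nM EmGtsf1 at 33 °C for 1 min to 16 h. Uncleaved targets were sequenced and the pooled three trials fitted to a burst-and-steady-state model to give the pre-steady-state cleavage rate (min^-1). Sequence is the target site only. Fits with R² ≤ 0 are excluded.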", "values": [{"sequence": "UCCUGGAUGUGCAUGCAUAGUAUUUAGUUA", "pre-steady-state target cleavage rate": "0.00855 ± 0.0029"}, {"sequence": "UCCUGGAUCUGCUUGCAUAGUAUUAAGUUA", "pre-steady-state target cleavage rate": "0.00735 ± 0.0037"}, {"sequence": "UCCUGGAACAGGUUCCAUAGUAUUUAGUUA", "pre-steady-state target cleavage rate": "0.00255 ± 0.0024"}, {"sequence": "UCCUGGUAGUCCUUGCAUAGUAUUUAGUAA", "pre-steady-state target cleavage rate": "0.00627 ± 0.0035"}, {"sequence": "UCCUGGAAGCAGCUUGCAUAGUAUUUAGUUA", "pre-steady-state target cleavage rate": "0.0569 ± 0.013"}, {"sequence": "UCCUCCAAGAGCUUGCAUAGUAUUUAGUUA", "pre-steady-state target cleavage rate": "0.0523 ± 0.014"}, {"sequence": "UCCUCCUACAGCUUGCAUAGAAUUUAGAUA", "pre-steady-state target cleavage rate": "0.00317 ± 0.0015"}, {"sequence": "UCCUGGAUCACCUUGCAUAGUAAUUAGUUA", "pre-steady-state target cleavage rate": "0.123 ± 0.049"}, {"sequence": "UCCUCCUACACCUUGCAUAGUUUUUAGUUA", "pre-steady-state target cleavage rate": "0.00443 ± 0.002"}, {"sequence": "UCCUGGAUGUCCUUGCAUAGUAUUUAGUCA", "pre-steady-state target cleavage rate": "0.00415 ± 0.004"}, {"sequence": "UCCUGCUACAGCUUGCAUAGUAUCUAGUUA", "pre-steady-state target cleavage rate": "0.00723 ± 0.0019"}, {"sequence": "UCCUGGUACAGCUUGCAUAGUAUUUUGUAA", "pre-steady-state target cleavage rate": "0.00379 ± 0.0027"}, {"sequence": "UCCUGGAUGAGCUUCCAUAGUAUUUAGAAA", "pre-steady-state target cleavage rate": "0.00248 ± 0.0019"}, {"sequence": "UCCUGGAUGAGCUUGCAUAGAAUUUAGUAA", "pre-steady-state target cleavage rate": "0.00272 ± 0.0027"}, {"sequence": "UCCUGGAACAGCUUGCAUAGUUUUUUGUUA", "pre-steady-state target cleavage rate": "0.00325 ± 0.0013"}, {"sequence": "UCCUGCUACAGCUUGCAUAGUAUAAUCAAA", "pre-steady-state target cleavage rate": "0.00391 ± 0.0037"}, {"sequence": "UCCUGGAUGUCGUUGCAUAGAUAAAUCAAA [g11:g18:cont:t1A]", "pre-steady-state target cleavage rate": "< 0.0001"}, {"sequence": "UCCUGGAACAGCUUGCAUAGUAUUUAGUAA", "pre-steady-state target cleavage rate": "0.00976 ± 0.0038"}, {"sequence": "UCCUGGAUGUCCUUGCAUAGUAUUUAAUUA", "pre-steady-state target cleavage rate": "0.00439 ± 0.003"}, {"sequence": "UCCUCCAACAGCUUGCAUAGUAUUUAGAUA", "pre-steady-state target cleavage rate": "0.0051 ± 0.0023"}, {"sequence": "UCCUGGAUGACGCUUGCAUAGUAUUUAGUUA", "pre-steady-state target cleavage rate": "0.0537 ± 0.014"}, {"sequence": "UCCUGGAUCUCCUUGCAUAGUAUUUAGUUA", "pre-steady-state target cleavage rate": "0.0227 ± 0.0066"}, {"sequence": "UCCUCCAACAGCUUGCAUAGUAUUUUCAAA", "pre-steady-state target cleavage rate": "0.00396 ± 0.0027"}, {"sequence": "UCCUGGAAGAGCUUGCAUAGUAUUUAGAAA", "pre-steady-state target cleavage rate": "0.00533 ± 0.002"}, {"sequence": "UCCUGGUACAGCUUGCAUAAUAUUUAGUUA", "pre-steady-state target cleavage rate": "0.00307 ± 0.0027"}, {"sequence": "UCCUGCUACAGCUUUGCAUAGUAUUUAGUUA", "pre-steady-state target cleavage rate": "0.0161 ± 0.0053"}, {"sequence": "UCCUGCUACAGCUUGCAUAGUAAAUAGUAA", "pre-steady-state target cleavage rate": "0.00351 ± 0.0022"}, {"sequence": "UCCUCCUACAGCUUGUCAUAGUAUUUAGUUA", "pre-steady-state target cleavage rate": "0.0546 ± 0.016"}, {"sequence": "UCCUGGAUCAGCUUGCAUAGUAAUUACUUA", "pre-steady-state target cleavage rate": "0.00233 ± 0.0022"}, {"sequence": "UCCUGGUAGAGCUUGCUUAGUAUUUAGUUA", "pre-steady-state target cleavage rate": "0.00885 ± 0.0045"}, {"sequence": "UCCUGGAACAGCUUGCAUAGUAUUUAGUUUA", "pre-steady-state target cleavage rate": "0.0245 ± 0.0071"}, {"sequence": "UCCUGGUUCACCUUGCAUAGUAUUUAGUUA", "pre-steady-state target cleavage rate": "0.0052 ± 0.0033"}, {"sequence": "UCCUGGAAAGCUUGCAUAGUAUUUAGUUA", "pre-steady-state target cleavage rate": "0.035 ± 0.0098"}, {"sequence": "UCCUGGAUGUGGUUGCAUAGUAUUUAGUUA", "pre-steady-state target cleavage rate": "0.00426 ± 0.0039"}, {"sequence": "UCCUGGAACAGCUGUGCAUAGUAUUUAGUUA", "pre-steady-state target cleavage rate": "0.00999 ± 0.0023"}, {"sequence": "UCCUGGAACAGCUUGACAUAGUAUUUAGUUA", "pre-steady-state target cleavage rate": "0.013 ± 0.004"}, {"sequence": "UCCUCCUACAGCUUUGCAUAGUAUUUAGUUA", "pre-steady-state target cleavage rate": "0.123 ± 0.036"}, {"sequence": "UCCUCCUUCAGCUUGCAUAGUAAUUAGUUA", "pre-steady-state target cleavage rate": "0.0731 ± 0.025"}, {"sequence": "UCCUGCUACAAGCUUGCAUAGUAUUUAGUUA", "pre-steady-state target cleavage rate": "0.00475 ± 0.0013"}, {"sequence": "UCCUGGAUGUGCUCUGCAUAGUAUUUAGUUA", "pre-steady-state target cleavage rate": "0.00925 ± 0.0031"}]}]}
